# Results: the supplement of paper PMC4466140
# Columns and labels:
# Assay in all cases: SPOT peptide array binding signal intensity (averaged, normalized) (arbitrary units (background-subtracted, floor 0; scale differs between SH3 domains)); higher = stronger binding of the SH3 domain to the peptide
# AgAbp1 = target: AgAbp1
# Summary of the method: (§1)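 GST-SH3 fusions from four yeast species, purified on glutathione Sepharose, were incubated at 10 μg/ml overnight at 4°C on membranes of synthetic 15-mer peptides in which cysteines were replaced with serines. Binding signal is the normalized, background-subtracted spot intensity averaged over replicates, in domain-specific arbitrary units.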
# AgBbc1 = target: AgBbc1
# Summary of the method: as §1
# AgBem1-D1 = target: AgBem1-D1
# Summary of the method: as §1
# AgBzz1-D1 = target: AgBzz1-D1
# Summary of the method: as §1
# AgBzz1-D2 = target: AgBzz1-D2
# Summary of the method: as §1
# AgCyk3 = target: AgCyk3
# Summary of the method: as §1
# AgFus1 = target: AgFus1
# Summary of the method: as §1
# AgHof1 = target: AgHof1
# Summary of the method: as §1
# AgHse1 = target: AgHse1
# Summary of the method: as §1
# AgLsb1 = target: AgLsb1
# Summary of the method: as §1
# AgLsb4 = target: AgLsb4
# Summary of the method: as §1
# AgMyo5 = target: AgMyo5
# Summary of the method: as §1
# AgNbp2 = target: AgNbp2
# Summary of the method: as §1
# AgRvs167 = target: AgRvs167
# Summary of the method: as §1
# AgSho1 = target: AgSho1
# Summary of the method: as §1
# AgSla1-D1-D2 = target: AgSla1-D1-D2
# Summary of the method: as §1
# AgSla1-D3 = target: AgSla1-D3
# Summary of the method: as §1
# CaAbp1-D1 = target: CaAbp1-D1
# Summary of the method: as §1
# CaAbp1-D2 = target: CaAbp1-D2
# Summary of the method: as §1
# CaBbc1 = target: CaBbc1
# Summary of the method: as §1
# CaBem1-D1 = target: CaBem1-D1
# Summary of the method: as §1
# CaBzz1-D1 = target: CaBzz1-D1
# Summary of the method: as §1
# CaBzz1-D2 = target: CaBzz1-D2
# Summary of the method: as §1
# CaCyk3 = target: CaCyk3
# Summary of the method: as §1
# CaFus1 = target: CaFus1
# Summary of the method: as §1
# CaHof1 = target: CaHof1
# Summary of the method: as §1
# CaHse1 = target: CaHse1
# Summary of the method: as §1
# CaLsb1 = target: CaLsb1
# Summary of the method: as §1
# CaLsb4 = target: CaLsb4
# Summary of the method: as §1
# CaMyo5 = target: CaMyo5
# Summary of the method: as §1
# CaNbp2 = target: CaNbp2
# Summary of the method: as §1
# CaRvs167 = target: CaRvs167
# Summary of the method: as §1
# CaRvs167-3 = target: CaRvs167-3
# Summary of the method: as §1
# CaSho1 = target: CaSho1
# Summary of the method: as §1
# CaSla1-D1-D2 = target: CaSla1-D1-D2
# Summary of the method: as §1
# CaSla1-D3 = target: CaSla1-D3
# Summary of the method: as §1
# ScAbp1 = target: ScAbp1
# Summary of the method: as §1
# ScBbc1 = target: ScBbc1
# Summary of the method: as §1
# ScBem1-D1 = target: ScBem1-D1
# Summary of the method: as §1
# ScBzz1-D1 = target: ScBzz1-D1
# Summary of the method: as §1
# ScBzz1-D2 = target: ScBzz1-D2
# Summary of the method: as §1
# ScCyk3 = target: ScCyk3
# Summary of the method: as §1
# ScFus1 = target: ScFus1
# Summary of the method: as §1
# ScHof1 = target: ScHof1
# Summary of the method: as §1
# ScHse1 = target: ScHse1
# Summary of the method: as §1
# ScLsb1 = target: ScLsb1
# Summary of the method: as §1
# ScLsb2 = target: ScLsb2
# Summary of the method: as §1
# ScLsb3 = target: ScLsb3
# Summary of the method: as §1
# ScLsb4 = target: ScLsb4
# Summary of the method: as §1
# ScMyo3 = target: ScMyo3
# Summary of the method: as §1
# ScMyo5 = target: ScMyo5
# Summary of the method: as §1
# ScNbp2 = target: ScNbp2
# Summary of the method: as §1
# ScPex13 = target: ScPex13
# Summary of the method: as §1
# ScRvs167 = target: ScRvs167
# Summary of the method: as §1
# ScSho1 = target: ScSho1
# Summary of the method: as §1
# ScSla1-D1-D2 = target: ScSla1-D1-D2
# Summary of the method: as §1
# ScSla1-D3 = target: ScSla1-D3
# Summary of the method: as §1
# SpAbp1-D1 = target: SpAbp1-D1
# Summary of the method: as §1
# SpBbc1 = target: SpBbc1
# Summary of the method: as §1
# SpBzz1-D1 = target: SpBzz1-D1
# Summary of the method: as §1
# SpBzz1-D2 = target: SpBzz1-D2
# Summary of the method: as §1
# SpCyk3 = target: SpCyk3
# Summary of the method: as §1
# SpHof1 = target: SpHof1
# Summary of the method: as §1
# SpHof1-2 = target: SpHof1-2
# Summary of the method: as §1
# SpHof1-3 = target: SpHof1-3
# Summary of the method: as §1
# SpHse1 = target: SpHse1
# Summary of the method: as §1
# SpLsb1 = target: SpLsb1
# Summary of the method: as §1
# SpLsb4 = target: SpLsb4
# Summary of the method: as §1
# SpMyo1 = target: SpMyo1
# Summary of the method: as §1
# SpNbp2 = target: SpNbp2
# Summary of the method: as §1
# SpPex13 = target: SpPex13
# Summary of the method: as §1
# SpRvs167 = target: SpRvs167
# Summary of the method: as §1
# SpSla1-D1-D2 = target: SpSla1-D1-D2
# Summary of the method: as §1
# SpSla1-D3 = target: SpSla1-D3
# Summary of the method: as §1
binder,measurement,setting,value
APERAVPILPPRNNV,SPOT peptide array binding signal intensity,AgAbp1,7.5
same,SPOT peptide array binding signal intensity,AgBbc1,160
same,SPOT peptide array binding signal intensity,AgBem1-D1,47.5
same,SPOT peptide array binding signal intensity,AgBzz1-D1,84.5
same,SPOT peptide array binding signal intensity,AgBzz1-D2,10.5
same,SPOT peptide array binding signal intensity,AgCyk3,9
same,SPOT peptide array binding signal intensity,AgFus1,≤ 0
same,SPOT peptide array binding signal intensity,AgHof1,11.5
same,SPOT peptide array binding signal intensity,AgHse1,24.5
same,SPOT peptide array binding signal intensity,AgLsb1,109
same,SPOT peptide array binding signal intensity,AgLsb4,2180
same,SPOT peptide array binding signal intensity,AgMyo5,≤ 0
same,SPOT peptide array binding signal intensity,AgNbp2,≤ 0
same,SPOT peptide array binding signal intensity,AgRvs167,87.8
same,SPOT peptide array binding signal intensity,AgSho1,≤ 0
same,SPOT peptide array binding signal intensity,AgSla1-D1-D2,≤ 0
same,SPOT peptide array binding signal intensity,AgSla1-D3,0.5
same,SPOT peptide array binding signal intensity,CaAbp1-D1,11
same,SPOT peptide array binding signal intensity,CaAbp1-D2,14
same,SPOT peptide array binding signal intensity,CaBbc1,418
same,SPOT peptide array binding signal intensity,CaBem1-D1,2
same,SPOT peptide array binding signal intensity,CaBzz1-D1,≤ 0
same,SPOT peptide array binding signal intensity,CaBzz1-D2,28.5
same,SPOT peptide array binding signal intensity,CaCyk3,42.5
same,SPOT peptide array binding signal intensity,CaFus1,24
same,SPOT peptide array binding signal intensity,CaHof1,3.5
same,SPOT peptide array binding signal intensity,CaHse1,7.25
same,SPOT peptide array binding signal intensity,CaLsb1,≤ 0
same,SPOT peptide array binding signal intensity,CaLsb4,2970
same,SPOT peptide array binding signal intensity,CaMyo5,≤ 0
same,SPOT peptide array binding signal intensity,CaNbp2,25
same,SPOT peptide array binding signal intensity,CaRvs167,414
same,SPOT peptide array binding signal intensity,CaRvs167-3,≤ 0
same,SPOT peptide array binding signal intensity,CaSho1,4
same,SPOT peptide array binding signal intensity,CaSla1-D1-D2,1
same,SPOT peptide array binding signal intensity,CaSla1-D3,≤ 0
same,SPOT peptide array binding signal intensity,ScAbp1,1.5
same,SPOT peptide array binding signal intensity,ScBbc1,4.25
same,SPOT peptide array binding signal intensity,ScBem1-D1,≤ 0
same,SPOT peptide array binding signal intensity,ScBzz1-D1,2.5
same,SPOT peptide array binding signal intensity,ScBzz1-D2,≤ 0
same,SPOT peptide array binding signal intensity,ScCyk3,5
same,SPOT peptide array binding signal intensity,ScFus1,≤ 0
same,SPOT peptide array binding signal intensity,ScHof1,32.5
same,SPOT peptide array binding signal intensity,ScHse1,≤ 0
same,SPOT peptide array binding signal intensity,ScLsb1,80.2
same,SPOT peptide array binding signal intensity,ScLsb2,18
same,SPOT peptide array binding signal intensity,ScLsb3,4520
same,SPOT peptide array binding signal intensity,ScLsb4,1710
same,SPOT peptide array binding signal intensity,ScMyo3,33.5
same,SPOT peptide array binding signal intensity,ScMyo5,2.75
same,SPOT peptide array binding signal intensity,ScNbp2,6
same,SPOT peptide array binding signal intensity,ScPex13,789
same,SPOT peptide array binding signal intensity,ScRvs167,966
same,SPOT peptide array binding signal intensity,ScSho1,91.5
same,SPOT peptide array binding signal intensity,ScSla1-D1-D2,34.5
same,SPOT peptide array binding signal intensity,ScSla1-D3,1
same,SPOT peptide array binding signal intensity,SpAbp1-D1,5.5
same,SPOT peptide array binding signal intensity,SpBbc1,0.5
same,SPOT peptide array binding signal intensity,SpBzz1-D1,81
ERPKRRAPPPVPKKP,SPOT peptide array binding signal intensity,CaNbp2,814
same,SPOT peptide array binding signal intensity,CaRvs167,16.7
same,SPOT peptide array binding signal intensity,CaRvs167-3,0.75
same,SPOT peptide array binding signal intensity,CaSho1,6
same,SPOT peptide array binding signal intensity,CaSla1-D1-D2,2360
same,SPOT peptide array binding signal intensity,CaSla1-D3,698
same,SPOT peptide array binding signal intensity,ScAbp1,2010
same,SPOT peptide array binding signal intensity,ScBbc1,460
same,SPOT peptide array binding signal intensity,ScBem1-D1,4
same,SPOT peptide array binding signal intensity,ScBzz1-D1,2120
same,SPOT peptide array binding signal intensity,ScBzz1-D2,66
same,SPOT peptide array binding signal intensity,ScCyk3,2.5
same,SPOT peptide array binding signal intensity,ScFus1,6
same,SPOT peptide array binding signal intensity,ScHof1,≤ 0
same,SPOT peptide array binding signal intensity,ScHse1,≤ 0
same,SPOT peptide array binding signal intensity,ScLsb1,101
same,SPOT peptide array binding signal intensity,ScLsb2,70
same,SPOT peptide array binding signal intensity,ScLsb3,608
same,SPOT peptide array binding signal intensity,ScLsb4,10
same,SPOT peptide array binding signal intensity,ScMyo3,1180
same,SPOT peptide array binding signal intensity,ScMyo5,959
same,SPOT peptide array binding signal intensity,ScNbp2,577
same,SPOT peptide array binding signal intensity,ScPex13,257
same,SPOT peptide array binding signal intensity,ScRvs167,151
same,SPOT peptide array binding signal intensity,ScSho1,166
same,SPOT peptide array binding signal intensity,ScSla1-D1-D2,1960
same,SPOT peptide array binding signal intensity,ScSla1-D3,691
same,SPOT peptide array binding signal intensity,SpAbp1-D1,280
same,SPOT peptide array binding signal intensity,SpBbc1,76
same,SPOT peptide array binding signal intensity,SpBzz1-D1,1460
same,SPOT peptide array binding signal intensity,SpBzz1-D2,40.2
same,SPOT peptide array binding signal intensity,SpCyk3,1
same,SPOT peptide array binding signal intensity,SpHof1,112
same,SPOT peptide array binding signal intensity,SpHof1-2,12
same,SPOT peptide array binding signal intensity,SpHof1-3,122
same,SPOT peptide array binding signal intensity,SpHse1,43.2
same,SPOT peptide array binding signal intensity,SpLsb1,302
same,SPOT peptide array binding signal intensity,SpLsb4,489
same,SPOT peptide array binding signal intensity,SpMyo1,1100
same,SPOT peptide array binding signal intensity,SpNbp2,10
same,SPOT peptide array binding signal intensity,SpPex13,15
same,SPOT peptide array binding signal intensity,SpRvs167,175
same,SPOT peptide array binding signal intensity,SpSla1-D1-D2,215
same,SPOT peptide array binding signal intensity,SpSla1-D3,≤ 0
